Sa ugtP lethal: growth inhibition of S. aureus ugtP deletion strain; S. aureus RN4220 ugtP deletion, OD600 growth, 16 h; growth inhibition, % (no concentration beside the values); 330,000 tested, 0.54% active; in the data active = growth inhibition above about 68%;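 note: plate controls were untreated wells for no effect and antibiotic for full effect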
Sa RN4220 lethal: kills Staphylococcus aureus RN4220 | S. aureus RN4220 growth, OD600, 16 h | inhibition, % (concentration not given with the values) | 330,000 tested, 0.33% active | AID 1259311; in the data active = inhibition above about 85%;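 note: plate controls were untreated cells for no effect and reference antibiotic for full effect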
BJeLR viability: BJeLR cell viability loss; BJeLR (HRASV12) viability, CellTiter-Glo ATP luminescence, 48 h; 300,000 tested, 0.17% active; inhibition, % (concentration not given with the values); in the data active = inhibition above about 50%
MazEF act: increases E. coli MazEF RNase cleavage of RNA; 350,000 tested, 0.32% active; P0AE70; FAM/BHQ RNA-DNA oligo cleavage fluorescence, 5 h; activation, % at 20 µM; in the data active = activation above about 50%
Target sequence (P0AE70 whole entry, looked up): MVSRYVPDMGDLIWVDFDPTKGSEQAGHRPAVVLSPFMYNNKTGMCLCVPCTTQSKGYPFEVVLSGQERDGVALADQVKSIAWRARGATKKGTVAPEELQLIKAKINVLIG
PriA SSB inh: blocks PriA binding to SSB C-terminal tail | 430,000 tested, 0.6% active | inhibition, % at 33 µM | AlphaScreen SSBct-PriA binding, biotinylated peptide; in the data active = inhibition mostly above about 37%, no sharp cut-off; inactive = mostly below about 20%;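 note: plate controls were negative control peptide for no effect and reference peptide for full effect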
* = called active by the depositor. Sampled rows, rich in hits. Any-hit rate of the full collection: about 1.2%.

For O=[N+]([O-])c1cc([N+](=O)[O-])c2oc(-c3ccccc3)c(Br)c2c1O the results were Sa ugtP lethal 93*, Sa RN4220 lethal 92*, BJeLR viability 15, MazEF act 5 and PriA SSB inh 10.
`COc1ccc(Cl)cc1N(C(=O)c1ccco1)C(C(=O)NC1CCCC1)c1ccco1` (stereo unspecified) gave Sa ugtP lethal -2, Sa RN4220 lethal 3, BJeLR viability -14, MazEF act 7 and PriA SSB inh -3.
Screening Nc1c(C(=O)Nc2ccc(S(=O)(=O)N3CCCC3)cc2)sc2nc3ccc(OC(F)(F)F)cc3cc12 returned Sa ugtP lethal -10, Sa RN4220 lethal 3, BJeLR viability -1, MazEF act 402* and PriA SSB inh -10.
`O=C(Nc1cc(Cl)ccc1-n1cncn1)c1ccc([N+](=O)[O-])s1` gave Sa ugtP lethal 101*, Sa RN4220 lethal 27, BJeLR viability -2, MazEF act 5 and PriA SSB inh 21.
`Cc1nc2ccccc2n1CC(O)Cn1c2ccccc2c2ccccc21` (stereo unspecified) gave Sa ugtP lethal -14, Sa RN4220 lethal -2, BJeLR viability 2, MazEF act -4 and PriA SSB inh -1.
Screening CNC(=O)c1ccsc1NC(=O)CCS(=O)(=O)c1ccccc1 returned Sa ugtP lethal 6, Sa RN4220 lethal 3, BJeLR viability -3, MazEF act 9 and PriA SSB inh 7.
Cc1nc([N+](=O)[O-])cn1CCC#N was read as Sa ugtP lethal -6, Sa RN4220 lethal 2, BJeLR viability -11, MazEF act 4 and PriA SSB inh -11.
For COC(=O)Cn1cc(C=C2C(=O)NC(=O)NC2=O)c2ccccc21 the results were BJeLR viability -1, MazEF act -231 and PriA SSB inh 5.
Screening CCCN1CCCc2cc(CCNC(=O)COc3ccc(Cl)cc3)ccc21 returned PriA SSB inh 73*.
For CCCn1c(O)c(N=Nc2ccc3ccccc3n2)c2ccccc21 the results were Sa ugtP lethal 20, Sa RN4220 lethal -3, BJeLR viability -2, MazEF act 146* and PriA SSB inh -25.
Cc1cc(C)cc(NC2=C(N)C(=O)c3ccccc3C2=O)c1 was read as Sa ugtP lethal 7, Sa RN4220 lethal 11, BJeLR viability -6, MazEF act 0 and PriA SSB inh 54*.
Screening CCN(CC)S(=O)(=O)c1ccc(N2CCOCC2)c(NC(=O)CC23CC4CC(CC(Br)(C4)C2)C3)c1 returned Sa ugtP lethal -3, Sa RN4220 lethal -2, BJeLR viability -5, MazEF act -6 and PriA SSB inh -9.
`CNC(=O)/C(C#N)=C/c1ccc(-c2nc3ccccc3s2)o1` gave BJeLR viability 7, MazEF act 94* and PriA SSB inh -5.
COc1cnc(-c2ccccn2)nc1Oc1ccc(F)cc1 was read as PriA SSB inh 109*.
Screening COc1ccccc1-c1sc2cc3c(cc2c1C#Cc1cncn1C)OCO3 returned Sa ugtP lethal 90*, Sa RN4220 lethal 50, MazEF act -8 and PriA SSB inh 24.
For c1ccc(-c2csc(Nc3ccccn3)n2)cc1 the results were Sa ugtP lethal 6, Sa RN4220 lethal -8, BJeLR viability 4, MazEF act 2 and PriA SSB inh -6.
CCN1CCc2c(sc(NC(=O)Cc3ccccc3)c2C(N)=O)C1 was read as Sa ugtP lethal -6, Sa RN4220 lethal -9, BJeLR viability 5, MazEF act 10 and PriA SSB inh 1.
Cc1cc2ncc(NC(=O)[C@@H]3COc4ccccc4O3)cn2n1 was read as PriA SSB inh -15.
For COc1ccc(Cn2c(-c3ccc(OC)cc3)n[nH]c2=S)cc1 the results were Sa ugtP lethal 2, Sa RN4220 lethal 2, BJeLR viability 5, MazEF act 9 and PriA SSB inh 0.
N#Cc1nc(Cc2ccccc2)oc1N1CCC(C(N)=O)CC1 was read as Sa ugtP lethal -4, Sa RN4220 lethal -9, BJeLR viability -1, MazEF act 5 and PriA SSB inh -8.
For Cc1c(C(=O)N(Cc2ccc(N(C)C)cc2)CC2CCCO2)oc2ccccc12 (stereo unspecified) the results were Sa ugtP lethal 12, Sa RN4220 lethal 1, BJeLR viability 9, MazEF act -5 and PriA SSB inh 57*.
`O=C(O)CCc1ccc(-c2ccccc2)o1` gave Sa ugtP lethal 1, Sa RN4220 lethal 6, BJeLR viability 0, MazEF act 0 and PriA SSB inh -12.
`CC1CC(=O)C2=C(C1)OC(N)=C(C#N)C2c1coc2ccccc2c1=O` (stereo unspecified) gave Sa ugtP lethal 5, Sa RN4220 lethal 6, BJeLR viability -4, MazEF act 85* and PriA SSB inh -20.
O=[N+]([O-])c1c(Nc2ccccc2O)cc(Cl)c2nonc12 was read as Sa ugtP lethal 87, Sa RN4220 lethal 98*, BJeLR viability 3, MazEF act 15 and PriA SSB inh 17.
Screening O=C(Sc1ccc(Cl)cc1)c1ccccn1 returned Sa ugtP lethal 84*, Sa RN4220 lethal -1, BJeLR viability 1, MazEF act -5 and PriA SSB inh 2.
`CCCN1CCCc2cc(CCNS(=O)(=O)Cc3ccccc3Cl)ccc21` gave PriA SSB inh 72*.
O=C(Nc1ccccc1)c1cc2c(=O)c3ccccc3oc2nc1C(F)(F)F was read as Sa ugtP lethal -7, Sa RN4220 lethal 5, BJeLR viability -4, MazEF act 18 and PriA SSB inh -4.
`Cc1cccc(C(=O)NC(=S)Nc2ccc(S(=O)(=O)N3CCN(C)CC3)cc2)c1` gave Sa ugtP lethal 16, Sa RN4220 lethal 1, BJeLR viability 0, MazEF act -2 and PriA SSB inh 6.
CCn1c(/C=C/c2ccc(O)c(O)c2)nc2ccccc2c1=O was read as Sa ugtP lethal -2, Sa RN4220 lethal 13, BJeLR viability -9, MazEF act 121* and PriA SSB inh -19.
Screening COCCCN=C1NN=C(c2cc(C)n(Cc3ccco3)c2C)CS1 returned Sa ugtP lethal -3, Sa RN4220 lethal 2, BJeLR viability 60*, MazEF act -1 and PriA SSB inh -2.
Cc1ccc(C)c(-n2cc(CNCCc3cnccn3)c(-c3ccccc3)n2)c1 was read as Sa ugtP lethal 8, Sa RN4220 lethal 0, BJeLR viability 12, MazEF act 0 and PriA SSB inh -5.
For Cc1ccc(-c2nc(CCNC(=O)/C=C/c3ccccc3)cs2)cc1 the results were PriA SSB inh 5.
Screening O=C(Nc1nc(-c2ccccn2)cs1)c1ccc(C(=O)c2ccccc2)cc1 returned PriA SSB inh 32.
Screening COc1cccc(C(=O)N2CCN(c3ccc(-c4ccccn4)nn3)CC2)c1OC returned PriA SSB inh 94*.
For O=C(CN1CCN(S(=O)(=O)c2ccccc2Cl)CC1)NCC1(N2CCOCC2)CCCCC1 the results were Sa ugtP lethal 0, Sa RN4220 lethal 4, MazEF act -2 and PriA SSB inh 0.
`CC(C)CC(=O)NC(=S)Nc1ccc(S(=O)(=O)N2CCCC2)cc1` gave Sa ugtP lethal 87*, Sa RN4220 lethal 4, BJeLR viability 6, MazEF act -12 and PriA SSB inh -26.

Source: PubChem
